# In PubChem BioAssay AID624352 (Sanford-Burnham Center for Chemical Genomics, 2012):
# Among all 360,000 compounds or so, about 2,600 (0.72%) were called active. Shown is part of a subset that was picked to be rich in actives. Values without a mark were called inactive.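 The calls were made as follows: active = inhibition of the luminescence signal of 40% or more relative to plate controls, in a single-dose primary screen at 18.75 µM; inactive = the rest.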
# Test: HIF-2a reporter inhibitors, primary screen, luminescence, 786-0 RCC cells (AID 624352)
# Conditions: 786-0 RCC cells HIF-2a reporter, luciferase luminescence, overnight; at 18.8 µM; active compounds read high
row,Compound,inhibition
1,Cc1cc(Nc2cc(N3CCN(C)CC3)nc(Sc3ccc(NC(=O)C4CC4)cc3)n2)n[nH]1,52.1% (active)
2,CN(C)CCNC(=O)c1ccc(Cl)c2cc3ccccc3nc12,43.6% (active)
3,COc1ccc(CC(N)c2csc(NC(=O)Nc3ccc(C(C)C)cc3)n2)cc1 (centres undefined),91.1% (active)
4,Cc1nnnn1/C(=C\c1ccccc1)C(=O)OCC(=O)N1CC2(C)CC1CC(C)(C)C2 (centres undefined),50.7% (active)
5,COc1cc(/C=C(/NC(=O)c2ccc(Cl)cc2Cl)C(=O)O)cc(OC)c1OC,12.9%
6,COc1ccc(CNC(=O)COc2ccccc2C(=O)c2cnn(-c3ccccc3)c2)cc1OC,-184%
7,O=C(CCc1nnc2ccc(NCc3ccco3)nn12)Nc1cc(F)ccc1F,-0.521%
8,CC1CC(=O)Nc2ccccc2N1C(=O)COc1ccc2cc(Br)ccc2c1 (centres undefined),10.2%
9,S=C(c1ccc(-c2ccccc2)o1)N1CCCCC1,-291%
10,COc1ccc(OC)c(-c2c(=O)n(OCc3ccccc3Br)c3ccccc3[n+]2[O-])c1,23.8%
11,CCCNC(=O)C1(C)CCCN(Cc2c(C)nn(-c3ccccc3)c2C)C1 (centres undefined),6.85%
12,O=C(Nc1ccccc1)c1nnsc1S(=O)(=O)c1ccc(Cl)cc1,55.9% (active)
13,CC(C)c1ccc2c(c1)c(SC(C)(C)C)c(CC(C)(C)C(=O)O)n2Cc1ccc(Cl)cc1,-26.8%
14,Cc1ccc(Cl)c(OCC(=O)NN2CCN(C)CC2)c1,13.6%
15,COc1ccc(CCNS(=O)(=O)c2ccc(F)cc2)cc1OC,9.4%
16,COc1ccc(C(=O)NCC(c2ccco2)N2CCc3ccccc32)cc1OC (centres undefined),23%
17,CC1(C(=O)Nc2ccc3c(c2)OCCO3)CN(S(C)(=O)=O)CC(=O)N1Cc1cccc(F)c1 (centres undefined),11.6%
18,Fc1ccc(CNc2nc3ccccc3n3nnnc23)cc1,-134%
19,CC(C)NC(=O)Nc1cccc2c1O[C@H](CN(C)S(=O)(=O)c1cccs1)[C@@H](C)CN([C@H](C)CO)C2=O,12.7%
20,Cc1coc2cc3oc(=O)c(CCC(=O)O)c(C)c3cc12,17%
21,COc1ccc(OC)c2c(N)c(C#N)c(C(F)(F)C(F)(F)F)nc12,8.83%
22,Cc1cccc(NC(=O)C2CCCN(C(=O)Nc3ccc(F)cc3)C2)c1C (centres undefined),7.56%

row,Compound,inhibition
1,COc1ccc(CN2CCn3ncc(C(=O)Nc4ccc(Cl)cc4Cl)c3C2=O)cc1,13.3%
2,Cc1nc(N=C(N)N)nc2c(C)cccc12,15%
3,CCN(C(=O)COC(=O)c1c(NC(C)=O)sc(C)c1C)C1CCS(=O)(=O)C1 (centres undefined),12.6%
4,CCCNC(=O)c1ccccc1NC(=O)CSCc1ccc(OC)cc1,19%
5,C[C@H](CO)N1C[C@H](C)[C@@H](CN(C)C(=O)c2cccc(F)c2)Oc2cc(-c3cncnc3)ccc2S1(=O)=O,9.48%
6,C/C(=C\C(=O)c1ccccc1)Nc1cccc(O)c1,-359%
7,CC(C)OCCCNC(=S)N1CCC(C(=O)c2ccc3c(c2)OCCO3)CC1,-5.91%
8,Cc1ccccc1C(CC(=O)c1cccs1)C(C#N)C#N (centres undefined),59.7% (active)
9,COCCn1c(SCC(=O)Nc2nc(C)cs2)nnc1C(C)C,9.65%
10,CCN(CC)CCOc1ccc2c(c1)C(=NNC(=O)c1ccccn1)c1cc(OCCN(CC)CC)ccc1-2,13.8%
11,Cc1nc(SCC(=O)c2ccccc2)c([N+](=O)[O-])[nH]1,8.52%
12,CC(C)(C)C1CCC(C(=O)Nc2cccnc2)CC1 (centres undefined),10%
13,O=C(COc1nsnc1N1CCOCC1)Nc1ccccc1Cl,-40.8%
14,COC(=O)c1c(NC(=O)CCN2CCOCC2)sc2c1CCCC2,5.82%
15,O=C(CN1CCN(C2CCS(=O)(=O)C2)CC1)N1N=C(c2ccc(Cl)cc2)CC1c1ccco1 (centres undefined),47.5% (active)
16,COc1ccccc1C(=O)c1ccccc1C(=O)c1ccccc1,12%
17,O=C(Nc1ccccc1Cl)/C(Cl)=C(\Cl)S(=O)c1ccccc1 (centres undefined),95.4% (active)
18,O=S(=O)(N/N=C\c1cccn1-c1ccccc1)c1ccc2ccccc2c1,9.64%
19,O=C(NC1=CC(=O)c2ccccc2C1=O)c1ccccc1,92.9% (active)
20,O=C(O)c1ccc(N/N=C/c2ccc3ncccc3c2)cc1,54.5% (active)
21,C#CCNc1nc(C(C)C)nc2c1nnn2Cc1ccccc1F,4.59%
22,O=C(CCc1ccccc1)NNc1ccc(F)cc1,5.59%

row,Compound,inhibition
1,COc1ccc2nc(-c3ccccn3)ccc2c1,-77.1%
2,Cn1c(=O)c2ccccc2n(CC(=O)Nc2ccc3c(c2)OCCO3)c1=O,0.929%
3,Cc1cc(-c2n[nH]c(=S)n2/N=C/C(Br)=C/c2ccccc2)n[nH]1,87% (active)
4,COc1ccnc(Oc2ccccc2)n1,-5.97%
5,CC1CCCCC1NC(=O)/C(C#N)=C/C=C/c1ccccc1[N+](=O)[O-] (centres undefined),79.7% (active)
6,C/C(=N\NS(=O)(=O)c1ccc(Cl)cc1)c1ccc(NC(=O)c2ccco2)cc1,-80.3%
7,CCN(CC(=O)NC(C)C)C(=O)CCNC(=O)c1ccc(Cl)cc1,14.3%
8,Brc1ccc2c(c1)[C@H]1OCC[C@H]1[C@@H](c1cccs1)N2,-2.71%
9,Cc1ccc(CCCOC(=O)C[N+]2(C)CCCCC2)cc1,1.23%
10,CCOC(=O)c1nn(-c2ccccc2F)c2nc(Nc3ccccc3)cc(=O)n12,7.21%
11,COCCNC(=O)Nc1ccc2nc(-c3ccco3)c(-c3ccco3)nc2c1,42.3% (active)
12,CCCCc1c(-c2ccc(Cl)cc2)ncn1CCc1ccccc1OC,-111%
13,COCCn1c(SCC(=O)Nc2ccccc2F)nc2c(c1=O)SCC2,1.2%
14,CC(C)CCOc1ccc(C(=O)C[N+]2(C)CCOCC2)cc1,12.3%
15,CN(C)CCn1c2c(c(SCC(=O)Nc3ccccc3C(F)(F)F)nc1=O)CCCC2,11.7%
16,Cc1ccc(CNC(=O)COc2ccc(S(=O)(=O)NC(C)C)cc2)cc1,-0.52%
17,Cc1nnc(NC(=O)CSc2nccn2-c2cccc(C)c2C)s1,7.22%
18,O=C(CN1CCN(Cc2ccccc2)CC1)Nc1ccc(F)c(F)c1,-1.13%
19,CCOC(=O)CNc1nc(Cl)nc(Nc2ccc(OC)cc2OC)n1,12.9%
20,C[C@]12c3[nH]c4ccc(Cl)cc4c3CCN1C(=O)[C@@H](CC(=O)NCCCn1ccnc1)C[C@@H]2C(=O)N1CCOCC1,6.91%
